Results from PubChem BioAssay AID1159580 (chemical genetic matrix, 2015).
“And” between values parts separate entries of the source, which are not always exact repeats. Equal values may be shown once. The whole screen tested about 5,500 compounds, of which about 2,000 (36%) were called active. Another 18% or so got no clear call; they are omitted. Rule as the data show it: active = normalized growth mostly below about 0.91 (no sharp cut-off); inconclusive = no clear call, values can overlap the other calls; inactive = mostly above about 0.92. This is one part of the list.

Assay: chemical genetic growth profiling, strain panel (AID 1159580);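 also: tested at 20 µM; growth read once vehicle control cultures reached saturation at 30 °C; 1 = growth at the plate median or of vehicle wells; lower values mean less growth of the strain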
Conditions: S. cerevisiae deletion strains, growth OD

Measured: normalized growth

CCCOc1ccc2nc(NC(=O)OC)[nH]c2c1
active: locus YEL003W, strain gim4, stronger effect = lower value 0.841
inactive: locus YAL021C, strain ccr4, stronger effect = lower value 1.03 | locus YAL026C, strain drs2, stronger effect = lower value 1.02 | locus YAL030W, strain snc1, stronger effect = lower value 1.02 | locus YBL061C, strain skt5, stronger effect = lower value 1.01 | locus YBR009C, strain hhf1, stronger effect = lower value 1.01 | locus YBR021W, strain FUR4, stronger effect = lower value 1.01 | locus YBR023C, strain chs3, stronger effect = lower value 1.02 | locus YBR171W, strain sec66, stronger effect = lower value 1.02 | locus YBR229C, strain ROT2, stronger effect = lower value 0.992 | locus YBR231C, strain swc5, stronger effect = lower value 1.01 | locus YBR279W, strain paf1, stronger effect = lower value 1.02 | locus YCL011C, strain gbp2, stronger effect = lower value 1.01 | locus YCL016C, strain dcc1, stronger effect = lower value 1.02 | locus YCL029C, strain bik1, stronger effect = lower value 0.974 | locus YCL061C, strain MRC1, stronger effect = lower value 1.01 | locus YCL069W, strain vba3, stronger effect = lower value 1.02 | locus YCR088W, strain abp1, stronger effect = lower value 1.02 | locus YDL005C, strain med2, stronger effect = lower value 1.02 | locus YDL035C, strain GPR1, stronger effect = lower value 1.01 | locus YDL040C, strain nat1, stronger effect = lower value 1.02 | locus YDL074C, strain BRE1, stronger effect = lower value 1.02 | locus YDL101C, strain DUN1, stronger effect = lower value 0.997 | locus YDL134C, strain PPH21, stronger effect = lower value 0.982 | locus YDL185W, strain tfp1, stronger effect = lower value 0.976 | locus YDL192W, strain arf1, stronger effect = lower value 0.97 | locus YDR001C, strain nth1, stronger effect = lower value 1.02 | locus YDR069C, strain doa4, stronger effect = lower value 1.01 | locus YDR101C, strain arx1, stronger effect = lower value 1.01 | locus YDR137W, strain rgp1, stronger effect = lower value 0.951 | locus YDR150W, strain NUM1, stronger effect = lower value 0.996 | locus YDR159W, strain sac3, stronger effect = lower value 1.01 | locus YDR162C, strain NBP2, stronger effect = lower value 0.983 | locus YDR195W, strain ref2 1.04 | locus YDR297W, strain sur2, stronger effect = lower value 1.02 | locus YDR318W, strain mcm21, stronger effect = lower value 0.977 | locus YDR334W, strain swr1, stronger effect = lower value 1.01 | locus YDR335W, strain msn5, stronger effect = lower value 1.02 | locus YDR388W, stronger effect = lower value 0.981 | locus YDR392W, strain spt3, stronger effect = lower value 0.99 | locus YDR502C, strain sam2, stronger effect = lower value 0.983 | locus YEL037C, strain rad23, stronger effect = lower value 1.01 | locus YEL061C, strain CIN8 (second series), stronger effect = lower value 1.02 | locus YEL061C, strain CIN8, stronger effect = lower value 0.999 | locus YER015W, strain faa2, stronger effect = lower value 1 | locus YER016W, strain bim1, stronger effect = lower value 1.02 | locus YER110C, stronger effect = lower value 0.968 | locus YER111C, strain swi4, stronger effect = lower value 1.01 | locus YER155C, strain BEM2 (second series), stronger effect = lower value 1.02 | locus YER155C, strain BEM2, stronger effect = lower value 0.992 | locus YER167W, strain BCK2, stronger effect = lower value 0.988 | locus YFR010W, strain ubp6, stronger effect = lower value 1.02 | locus YGL078C, strain dbp3, stronger effect = lower value 0.982 | locus YGL086W, strain mad1, stronger effect = lower value 0.989 | locus YGL167C, strain pmr1, stronger effect = lower value 1.01 | locus YGL173C, strain kem1, stronger effect = lower value 1.02 | locus YGL227W, strain vid30, stronger effect = lower value 1.02 | locus YGL240W, strain doc1, stronger effect = lower value 1 | locus YGL248W, strain PDE1, stronger effect = lower value 0.986 | locus YGL253W, strain hxk2, stronger effect = lower value 1.01 | locus YGR078C, strain PAC10, stronger effect = lower value 0.856 | locus YGR135W, strain pre9, stronger effect = lower value 0.953 | locus YGR229C, strain SMI1, stronger effect = lower value 0.983 | locus YGR252W, strain gcn5, stronger effect = lower value 0.956 | locus YHR013C, strain ard1, stronger effect = lower value 1.01 | locus YHR027C, strain rpn1, stronger effect = lower value 1.01 | locus YHR030C, strain SLT2, stronger effect = lower value 0.988 and 1.02 | locus YHR079C, strain IRE1 (second series), stronger effect = lower value 0.986 | locus YHR079C, strain IRE1, stronger effect = lower value 1.02 | locus YHR094C, strain hxt1, stronger effect = lower value 0.982 | locus YHR129C, strain ARP1, stronger effect = lower value 0.989 | locus YHR142W, strain chs7, stronger effect = lower value 1.03 | locus YHR200W, strain rpn10, stronger effect = lower value 0.98 | locus YIL066C, strain RNR3, stronger effect = lower value 0.996 | locus YIL073C, strain SPO22, stronger effect = lower value 0.964 | locus YIL125W, strain kgd1, stronger effect = lower value 0.993 | locus YIR030C, strain dcg1, stronger effect = lower value 0.983 | locus YJL092W, strain hpr5, stronger effect = lower value 1.01 | locus YJL095W, strain BCK1 (second series), stronger effect = lower value 1.02 | locus YJL095W, strain BCK1, stronger effect = lower value 1.01 and 1.06 | locus YJL115W, strain asf1, stronger effect = lower value 1 | locus YJL129C, strain trk1, stronger effect = lower value 1.03 | locus YJL134W, strain LCB3, stronger effect = lower value 0.995 | locus YJL154C, strain vps35, stronger effect = lower value 1.02 | locus YJL164C, strain tpk1, stronger effect = lower value 1.02 | locus YJL166W, strain qcr8, stronger effect = lower value 1.02 | locus YJL168C, strain set2, stronger effect = lower value 0.994 | locus YJL187C, strain SWE1 (second series), stronger effect = lower value 1.01 | locus YJL187C, strain SWE1, stronger effect = lower value 1.01 | locus YJR043C, strain POL32, stronger effect = lower value 0.991 | locus YJR066W, strain TOR1, stronger effect = lower value 0.94
